From the supplement of paper PMC10981050
Several values for one entry are separate records, joined by “and”; a condition that tells them apart may be missing. Identical values can stand only once.

Columns and labels:
Assay in all cases: cell viability relative to vehicle control; higher = less cytotoxic
Conditions in all cases: 10 µM
K562 = system: K562
Procedure, shortened: (§1)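 Four leukaemia lines, as CRISPR-edited mutant clones and isogenic wild-type clones, were tested against Selleck bioactive, kinase and epigenetic probe libraries after removal of identity-inconsistent compounds. Cells were exposed to a single 10 µM dose for 48 h, and CellTiter-Glo luminescence was then read. Viability was calculated relative to the on-plate vehicle control.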

MARIMO = system: MARIMO
Procedure, shortened: as §1

MOLM14 = system: MOLM14
Procedure, shortened: as §1

OCI-AML2 = system: OCI-AML2
Procedure, shortened: as §1

Structure (SMILES)	cell viability (K562; SRSF2 genotype: SRSF2 P95H/wt)	cell viability (K562; SRSF2 genotype: SRSF2 wt/wt) [%]	cell viability (MARIMO; SRSF2 genotype: SRSF2 P95H/wt) [%]	cell viability (MARIMO; SRSF2 genotype: SRSF2 wt/wt) [%]	cell viability (MOLM14; SRSF2 genotype: SRSF2 P95H/wt) [%]	cell viability (MOLM14; SRSF2 genotype: SRSF2 wt/wt) [%]	cell viability (OCI-AML2; SRSF2 genotype: P95H/wt) [%]	cell viability (OCI-AML2; SRSF2 genotype: wt/wt) [%]
CN1CCN(c2ccc(OC(F)(F)F)c(Nc3ncc4c(n3)-c3c(c(C(N)=O)nn3CCO)CC4)c2)CC1	29.2% and 49.6%	46	24.7	22.9	17.5	4.9	14.6	18.8
CN(c1ccccc1CNc1nc(Nc2ccc3c(c2)CC(=O)N3)ncc1C(F)(F)F)S(C)(=O)=O	17% and 28.3%	16.4	8.93	3.27	0.69	0.39	1.33	13.7
COc1cc(N2CCC(N)CC2)ccc1Nc1ncc(Cl)c(-c2c[nH]c3ccccc23)n1	14.5% and 15.7%	7.15	37.8	33.6	1.81	5.73	6	16.7
O=C(Nc1cc(Cl)cc(Cl)c1O)c1c(O)c(Cl)cc(Cl)c1Cl [Oxyclozanide]	96% and 91.7%	97.8	97.2	108	99.1	103	102	99.9
Cc1oncc1C(=O)Nc1ccc(C(F)(F)F)cc1 [Leflunomide]	93.4% and 96.5%	86.8	94.9	90.1	102	98.3	80.3	85.1
COC(=O)c1ccc2c(c1)[nH]c1ncnc(NCCCN3CCCCC3)c12	78.5% and 68.9%	73.5	49.9	49	23.7	15.7	24.2	31
O=S(=O)(O)Oc1ccc(C(c2ccc(OS(=O)(=O)O)cc2)c2ccccn2)cc1 [Sodium Picosulfate]	103% and 102%	108	106	112	103	104	104	101
C[C@@H](O)[C@H]1C(=O)N2C(C(=O)O)=C(S[C@@H]3CN[C@H](C(=O)N(C)C)C3)[C@H](C)[C@H]12 [Meropenem]	103% and 109%	106	94.7	96.9	103	101	111	101
COc1ccc(-n2c(C)c([N+](=O)[O-])c3ccc(O)cc32)cc1	97.5% and 95.4%	94	99.2	108	93.6	98.2	73.1	80.2
COc1ccc([C@]2(C#N)CC[C@@H](C(=O)O)CC2)cc1OC1CCCC1	96.5% and 91.9%	99.1	93.8	110	94.8	100	95.6	102
